PMC5892938, “SARNAclust: Semi-automatic detection of RNA protein binding motifs from immunoprecipitation data”
In all, about 11,000 sequences were measured (“log2 fold change”: median about 0.00022, highest 2% from about 0.34 on). The list shows a part of the results.

Biological target: GST-SBP-SLBP (stem-loop binding protein) (Homo sapiens, UniProt Q14493 1-270)
Experiment: targeted RNA Bind-n-Seq; RBNS binding buffer: 25 mM Tris pH 7.5, 150 mM KCl, 3 mM MgCl2, 0.1% Tween, 0.5 mg/mL BSA, 1 mM DTT; 27 nM protein, 750 pM RNA pool; temperature not stated; high values mean tight binding
Conditions: protein: recombinant; tags: N-terminal GST and SBP (pGEX6P1-SBP); structured_RNA
Summary of the method: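 A designed RNA oligo pool, transcribed with T7, was present at 750 pM and incubated in RBNS binding buffer with 27 nM of GST-SBP-tagged protein that had been expressed in Rosetta(DE3) pLysS E. coli and purified with glutathione. After reverse transcription with a 10-nucleotide barcoded primer and PCR, the bound RNA was sequenced as 200-cycle paired-end reads on a MiSeq. Each sequence's binding signal is the DEseq binary-logarithm fold change in read counts, computed after joining reads with FLASH, aligning with HISAT2 and collapsing by barcode.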

| Sequence | binding signal [log2 fold change] |
| --- | --- |
| GGUCACGUCUCAAUCAACUCAGUUUCCAGGGAAAACCCUGGCUUUCUCAACAGCUCGCAGUCAAG | 0.31 ± 0.297 |
| GGUCACGUCUCAAUCAACUCAUCUCCCAGGGAAAACCCUGGCAUUCUCAACAGCUCGCAGUCAAG | 0.367 ± 0.304 |
| GGUCACGUCUCAAUCAACUCUUUUUCCAGGGAAAACCCUGGCGUAUUCAACAGCUCGCAGUCAAG | 0.352 ± 0.225 |
| GGUCACGUCUCAAUCAACUCUUCUCCCAGGGAAACCCCUGGCAUUCUCAACAGCUCGCAGUCAAG | 0.304 ± 0.257 |
| GGUCACGUCUCAAUCAACUCUUUUUCCAGGGAAAACCCUGGCAUGUUCAACAGCUCGCAGUCAAG | 0.34 ± 0.244 |
| GGUCACGUCUCAAUCAACUCCUUAGAGGGGGGGAAAACCCCUUUACCCUCAACUUCAACAGCUCGCAGUCAAG | 0.489 ± 0.43 |
| GGUCACGUCUCAAUCAACUCCUUAGAGGGGGGGAAAACCCCUUUACCCUCAACCUCAACAGCUCGCAGUCAAG | 0.395 ± 0.407 |
| GGUCACGUCUCAAUCAACUCAAUGGAGGGGGGGAAAACCCCUUUACCCUCAAAAUCAACAGCUCGCAGUCAAG | 0.547 ± 0.434 |
| GGUCACGUCUCAAUCAACUCCUUAGAGGGGGGGAAAACCCCUUUACCCUCAAAAUCAACAGCUCGCAGUCAAG | 0.546 ± 0.43 |
| GGUCACGUCUCAAUCAACUCCUUAGAGGGGGGGAAAACCCCUUUACCCUCGUUAUCAACAGCUCGCAGUCAAG | 0.302 ± 0.406 |
| GGUCACGUCUCAAUCAACUCCCCAGAGGGGGGGAAAACCCCUUUACCCUCAUCCUCAACAGCUCGCAGUCAAG | 0.566 ± 0.415 |
| GGUCACGUCUCAAUCAACUCAUAGGAGGGGGGGAAAACCCCUUUACCCUCAUCAUCAACAGCUCGCAGUCAAG | 0.315 ± 0.446 |
| GGUCACGUCUCAAUCAACUCUUCAGAGGGGGGGAAAACCCCUUUACCCUCACAAUCAACAGCUCGCAGUCAAG | 0.311 ± 0.418 |
| GGUCACGUCUCAAUCAACUCAUCAGAGGGGGGGAAAACCCCUUUACCCUCAUCCUCAACAGCUCGCAGUCAAG | 0.388 ± 0.447 |
| GGUCACGUCUCAAUCAACUCAUCAGAGGGGGGGAAAACCCCUUUACCCUCAACUUCAACAGCUCGCAGUCAAG | 0.39 ± 0.431 |
| GGUCACGUCUCAAUCAACUCAUAGGAGGGGGGGAAAACCCCUUUACCCUCAACUUCAACAGCUCGCAGUCAAG | 0.451 ± 0.453 |
| GGUCACGUCUCAAUCAACUCCUUAGAGGGGGGGAAAACCCCUUUGCCCUCGUUUUCAACAGCUCGCAGUCAAG | 0.342 ± 0.445 |
| GGUCACGUCUCAAUCAACUCCUUAGAGGGGGGGAAAACCCCUUUGCCCUCACCGUCAACAGCUCGCAGUCAAG | 0.412 ± 0.444 |

| Sequence | binding signal [log2 fold change] |
| --- | --- |
| GGUCACGUCUCAAUCAACUCCUUAGAGGGGGGGAAAACCCCUUUGCCCUCCGUAUCAACAGCUCGCAGUCAAG | 0.307 ± 0.406 |
| GGUCACGUCUCAAUCAACUCCUUAGAGGGGGGGAAAACCCCUUUGCCCUCAACAUCAACAGCUCGCAGUCAAG | 0.411 ± 0.394 |
| GGUCACGUCUCAAUCAACUCUACGGCAGGAGUUUACUCCUGGAAUCUCAACAGCUCGCAGUCAAG | 0.318 ± 0.232 |
| GGUCACGUCUCAAUCAACUCCACAGAGGGGGGGAAAACCCCUUUACCCUCCAUCUCAACAGCUCGCAGUCAAG | 0.416 ± 0.406 |
| GGUCACGUCUCAAUCAACUCAAUAGAGGGGGGGAAAACCCCUUUACCCUCACCAUCAACAGCUCGCAGUCAAG | 0.306 ± 0.41 |
| GGUCACGUCUCAAUCAACUCAAAAGAGGGGGGGAAAACCCCUUUACCCUCACCAUCAACAGCUCGCAGUCAAG | 0.563 ± 0.413 |
| GGUCACGUCUCAAUCAACUCAACAGAGGGGGGGAAAACCCCUUUACCCUCACCAUCAACAGCUCGCAGUCAAG | 0.341 ± 0.391 |
| GGUCACGUCUCAAUCAACUCUCUAGAGGGGGGGAAAACCCCUUUACCCUCACCAUCAACAGCUCGCAGUCAAG | 0.354 ± 0.424 |
| GGUCACGUCUCAAUCAACUCCAAGGAGGGGGGGAAAACCCCUUUACCCUCAAUCUCAACAGCUCGCAGUCAAG | 0.482 ± 0.442 |
| GGUCACGUCUCAAUCAACUCCCUAGAGGGGGGGAAAACCCCUUUACCCUCAAUGUCAACAGCUCGCAGUCAAG | 0.558 ± 0.455 |
| GGUCACGUCUCAAUCAACUCCCUAGAGGGGGGGAAAACCCCUUUACCCUCACAAUCAACAGCUCGCAGUCAAG | 0.389 ± 0.428 |
| GGUCACGUCUCAAUCAACUCAUCGUCAGGAGUUUUCUCCUGUAAACUCAACAGCUCGCAGUCAAG | 0.313 ± 0.233 |
| GGUCACGUCUCAAUCAACUCUUUCUCAGGAGUUUCCUCCUGUUUACUCAACAGCUCGCAGUCAAG | 0.312 ± 0.17 |
| GGUCACGUCUCAAUCAACUCUAUCUCAGGAGUUUACUCCUGUAUAUUCAACAGCUCGCAGUCAAG | 0.337 ± 0.252 |
| GGUCACGUCUCAAUCAACUCAAUCUCAGGAGUUUUCUCCUGUAUACUCAACAGCUCGCAGUCAAG | 0.429 ± 0.219 |
| GGUCACGUCUCAAUCAACUCUUUCUCAGGAGUUUACUCCUGUAUAUUCAACAGCUCGCAGUCAAG | 0.355 ± 0.213 |
| GGUCACGUCUCAAUCAACUCAUCGCCAGGAGUUUGCUCCUGUAUUUUCAACAGCUCGCAGUCAAG | 0.321 ± 0.274 |
